# L3MBTL1 inh: inhibitors of human L3MBTL1; Q9Y468; AlphaScreen L3MBTL1–H3K9me1 peptide binding; Potency, µM (highest dose often 57.1 µM), inactives show at the top dose activity, negative = inhibition, hits mostly inhibitors; 230,000 tested, 0.66% active; AID 485360; also: potency is read from the fitted curve at half-maximal effect; % is scaled to controls: 0 for no effect and ±100 for the full control effect; nearly all actives have a fitted effect of over 60% in size
# Target sequence (Q9Y468 whole entry, looked up): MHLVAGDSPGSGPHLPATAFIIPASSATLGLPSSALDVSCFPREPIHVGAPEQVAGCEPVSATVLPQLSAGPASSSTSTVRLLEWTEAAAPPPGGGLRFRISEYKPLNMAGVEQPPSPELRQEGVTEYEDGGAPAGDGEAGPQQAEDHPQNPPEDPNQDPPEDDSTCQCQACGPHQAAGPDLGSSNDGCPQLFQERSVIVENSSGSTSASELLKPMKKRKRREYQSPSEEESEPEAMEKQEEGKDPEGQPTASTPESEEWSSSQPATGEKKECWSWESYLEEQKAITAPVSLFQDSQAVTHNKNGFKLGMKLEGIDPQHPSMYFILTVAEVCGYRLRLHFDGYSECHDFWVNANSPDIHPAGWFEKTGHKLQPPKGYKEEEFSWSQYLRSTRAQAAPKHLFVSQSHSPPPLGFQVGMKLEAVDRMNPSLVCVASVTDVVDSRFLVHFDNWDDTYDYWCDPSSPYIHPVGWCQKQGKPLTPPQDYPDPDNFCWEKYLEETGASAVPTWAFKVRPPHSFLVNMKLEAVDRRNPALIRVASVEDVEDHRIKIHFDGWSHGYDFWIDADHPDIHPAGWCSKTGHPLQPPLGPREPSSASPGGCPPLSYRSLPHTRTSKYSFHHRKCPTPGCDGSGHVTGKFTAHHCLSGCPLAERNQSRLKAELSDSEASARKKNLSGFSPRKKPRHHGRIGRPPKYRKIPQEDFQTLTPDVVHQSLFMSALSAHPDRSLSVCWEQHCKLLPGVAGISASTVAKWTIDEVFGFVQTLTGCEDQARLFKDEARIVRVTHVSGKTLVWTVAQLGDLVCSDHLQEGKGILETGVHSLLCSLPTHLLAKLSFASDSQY
#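 L3MBTL1 50 nM + b-AHA-H3(1-15)K9me1 75 nM, 30 min RT; compound added, 30 min RT; streptavidin donor/Ni-chelate acceptor beads 10 ug/mL each final, 30 min RT dark; AlphaScreen read.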
# JMJD2A Tudor inh: blocks the human JMJD2A Tudor domain; O75164; AlphaScreen JMJD2A-Tudor / H3K4me3 peptide binding; Potency, µM (top dose mostly 114 µM), without a hit: at the top dose activity change, negative = inhibition, hits mostly inhibitors; 390,000 tested, 4.4% active; AID 504339; also: potency is read from the fitted curve at half-maximal effect; % is scaled to controls: 0 for no effect and ±100 for the full control effect; nearly all actives have a fitted effect of over 50% in size
# PI5P4Ka inh: PI5P4K alpha (human) kinase inhibition | P48426 | PI5P4Kalpha enzyme, ADP-Glo luminescence, 60 min; active compounds read low | max response, % | 330,000 tested, 1.2% active; active = max response of -50% or lower; inconclusive = between -30% and -50%; inactive = -30% or higher; also: value at the top dose of about 77 µM; % is scaled to controls: 0 for no effect and ±100 for the full control effect
#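 Human PI5P4Kalpha with substrate in 0.038 M HEPES pH 7.4, 0.28 mM EGTA, 0.1% CHAPS, 5% DMSO; reaction started with 5 microM ATP (final), 60 min at room temperature. ADP formed read by ADP-Glo luminescence.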
# BAZ2B block: inhibitors of human BAZ2B bromodomain | Potency, µM (series often up to 114 µM), for inactives: at the top dose activity change, negative = inhibition, most hits filed as inhibitors | AlphaScreen BAZ2B-H3K14Ac peptide displacement | 360,000 tested, 4.4% active; also: potency is read from the fitted curve at half-maximal effect; % is scaled to controls: 0 for no effect and ±100 for the full control effect; nearly all actives have a fitted effect of over 60% in size
#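 Inhibition is scored as reduced AlphaScreen emission. The BAZ2B/b-H3(5-23)K14Ac complex (50 nM each) in PBS pH 7.4, 0.01% Tween-20 meets compound (up to 110 uM) for 30 min at RT before bead addition.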
# HP1b binding inh: HP1-beta chromodomain-methylated histone interaction inhibition; 390,000 tested, 0.56% active; AID 540317; Potency, µM (doses to about 114 µM), inactives show top-dose activity change, negative = inhibition, actives largely listed as inhibitors; P83916; AlphaScreen HP1-beta / biotin-H3K9me3 peptide binding; also: potency is read from the fitted curve at half-maximal effect; nearly all actives have a fitted effect of over 70% in size
#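 Compound inhibition of the preformed complex between 50 nM HP1-beta and 50 nM biotinylated H3K9me3 peptide was read by AlphaScreen. Buffer was PBS pH 7.4 with 0.01% Tween-20. Incubations ran 30 min at room temperature, with 10 ug/mL donor/acceptor beads.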
# KDM4E inh: inhibitors of human JMJD2E histone demethylase; B2RXH2; JMJD2E catalytic domain, FDH-coupled NADH fluorescence (FDH is formaldehyde dehydrogenase); Potency, µM (highest dose often 57.1 µM), inactives show top-dose activity change, negative = inhibition, actives largely listed as inhibitors; 230,000 tested, 1.6% active; active = well fitted inhibition curve with a large enough effect, not every such curve was filed as active; inconclusive = small, poorly fitted or top-dose-only effect, or another doubt; inactive = no such curve, though single readings can be large or run the other way;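 also: potency is read from the fitted curve at half-maximal effect; 0% = wells with enzyme and -100% = buffer wells without enzyme; nearly all actives have a fitted effect of over 50% in size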
# Active calls of the source: *; ? = inconclusive; . = no result given; [ ] = dose if it differs, or a comment. In the library only some 5.7% were active in any assay of this set; here they are far more common. Unless noted, calls follow the shape of the dose curve; as a rule, active = well fitted inhibition curve with a large enough effect; inconclusive = small, poorly fitted or top-dose-only effect; inactive = no such curve, though single readings can be large or run the other way.
SMILES,L3MBTL1 inh,JMJD2A Tudor inh,PI5P4Ka inh,BAZ2B block,HP1b binding inh,KDM4E inh
Cc1ccc(S(=O)(=O)Oc2ccc(/C=C3\N=C(c4cccc(C)c4)OC3=O)cc2)cc1,1%,-8%,2,-23%,16%,?
O=C(CSc1nc(-c2ccccc2)cn1-c1ccccc1F)Nc1ccc(F)cc1,.,?,.,?,-9%,.
Cc1ccc2c(c1)C(=O)C(=O)N2Cc1ccccc1,-4%,?,0,.,?,.
CC1(c2ccccc2)CC(C)(C)N(C(=O)c2ccccc2Cl)c2ccccc21 (stereo unspecified),.,-5%,.,-6%,18%,.
O=c1[nH]c(/C=C/c2ccccc2Cl)c([N+](=O)[O-])c(=O)[nH]1,3%,-6%,-69*,-17%,-20%,.
C=CCn1c(-c2ccc(S(=O)(=O)N3CCOCC3)cc2)csc1=Nc1ccccc1,-27%,?,1,6.3µM*,-11%,-19%
Nc1c(O)ccc2c1C(=O)c1ccccc1C2=O,?,?,-57*,25µM*,16µM*,1%
CN(C)CCCn1c(=O)n(CCc2ccccc2)c(=O)c2c3c(sc21)CCCCC3,4%,56µM*,-1,?,-14%,4%
COc1ccc(C(CCN2CCN(c3ccccc3)CC2)c2c(OC)cc(OC)c3c(-c4ccccc4)cc(=O)oc23)cc1 (stereo unspecified),.,?,-8,?,-9%,?
Oc1ccc(Br)cc1CNc1cccc2cccnc12,-3%[2.29 µM],?,6,?,19%,.
O=C(CCn1cnc2ccccc2c1=O)NCc1ccccc1,.,89µM*,.,?,-12%[57 µM],.
CCOc1ccccc1NC(=O)CCS(=O)(=O)c1ccc(OC)cc1,.,-1%,-6,6%,27%,0%
O=C(Nc1ccc2nc(SCC(=O)N3CCCc4ccccc43)sc2c1)c1cccc(Cl)c1,.,-14%,.,-12%,28%,.
CC1(C)O[C@H]2[C@@H](O1)[C@@H](C(=O)Nc1ccccc1O)O[C@@H]1OC(C)(C)O[C@@H]12,.,1%,.,2%,44%,.
O=C(NC(=S)Nc1cccc(Cl)c1N1CCCCC1)c1cccs1,-6%,56µM*,.,-28%[57.1 µM],?,14%
C(=N\Nc1nc(N2CCCCC2)nc(N2CCCCC2)n1)/c1c[nH]c2ccccc12,?,35µM*,5,40µM*,6%,-2%
CC1CC(C)CN(c2ccc(-n3cnnn3)cc2[N+](=O)[O-])C1 (stereo unspecified),-15%,?,1,?,-28%,-3%
COc1ccc(NC(=O)c2cccc(N3CCCS3(=O)=O)c2)cc1,.,3%,.,3%,44%,.
CC(=O)COC(=O)c1ccc2noc(-c3ccccc3)c2c1,.,-32%,?,50µM*,8%,.
O=C(NCc1ccccc1)c1nncc(-c2ccccc2)n1,3%,-12%,0,11%,16%,.
COc1cccc(-n2c(=O)c3cc(OC)c(OC)cc3n(CC(=O)Nc3cc(C)[nH]n3)c2=O)c1,-11%,-18%,-5,50µM*,34%,?
O=C(NNC(=O)c1cc2cc(Br)ccc2oc1=O)c1ccc(O)cc1O,.,?,4,11µM*,0%,?
COc1cc(/C=N/n2c(C)n[nH]c2=S)ccc1OCc1ccc(F)cc1,3%,79µM*,-3,-15%,-3%,-13%
CCNC(=O)CSc1nc2sccc2c(=O)n1-c1ccccc1,.,-12%,?,6%,40%,.
CN(C)S(=O)(=O)c1ccc2c(c1)N(CC(=O)N1CCCCC1)CCS2,.,-21%,.,-6%,4%[57 µM],.
SMILES,L3MBTL1 inh,JMJD2A Tudor inh,PI5P4Ka inh,BAZ2B block,HP1b binding inh,KDM4E inh
Cc1nc(-c2ccc(S(=O)(=O)N3CCCN(CCc4ccccc4)CC3)s2)cs1,-12%,?,0,56µM*,-8%,?
CCN1C(=O)C(=CC=CN(C)c2ccccc2)SC1=S,.,.,4,.,.,.
Cc1ccc2c(c1)c1nnc(SCC(=O)Nc3cccc(Cl)c3C)nc1n2CC(=O)O,4%,?,-5,50µM*,-17%,9%
OC(CNCCC1C=Nc2ccccc21)Cn1c2ccc(Cl)cc2c2cc(Cl)ccc21 (stereo unspecified),-7%,40µM*,7,40µM*,?,-9%
CCOC(=O)c1cccc(Nc2cc(C)nc(C)n2)c1,.,-16%,.,-21%,40%,.
COc1ccccc1CNC(=O)c1cnc2sc(N3CCCCC3)nn2c1=O,.,-15%,.,-10%,-18%,.
COc1ccc(-c2nc3ccc(NS(C)(=O)=O)cc3o2)cc1,.,-16%,.,-13%,20%,.
CCOc1cc(C(=S)N2CCOCC2)ccc1OS(=O)(=O)c1ccccc1[N+](=O)[O-],-3%,-32%,-1,?,8%,-3%
CCOc1ccc2nc(Cl)c(C3CC(c4ccc(C)cc4)=NN3C(=O)CCC(=O)O)cc2c1 (stereo unspecified),.,79µM*,.,?,-12%,.
COc1cc(O)c(C(CCN2CCCC2)c2ccc(N(C)C)cc2)c(OC)c1 (stereo unspecified),.,22µM*,-4,35µM*,?,?
CCc1ccc(NC(=O)c2sc(-n3nc(C)c(CCC(C)C)c3C)nc2C)cc1,.,17%,.,4%,66%,.
COc1cc(-c2ccc3ncnc(NCc4cccs4)c3c2)cc(OC)c1OC,.,-16%,.,.,.,.
CC(=O)N1CCc2cc(S(=O)(=O)Nc3cccc(C(F)(F)F)c3)ccc21,.,89µM*,2,3%,9%,3%
COc1ccc(Cl)cc1NC(=O)CSc1nc(NS(=O)(=O)c2ccccc2)cc(=O)[nH]1,.,?,-17,-28%,-18%,.
O=C(NNc1ccc(C(F)(F)F)cc1[N+](=O)[O-])c1ccc(NS(=O)(=O)c2ccc(F)cc2)cc1,?,22µM*,?,10µM*,?,-1%
COc1ccc(NC(=O)CCc2nnc3ccc(N4CCC5(CC4)OCCO5)nn23)cc1,.,-7%,-1,-1%,42%,.
O=Cc1cc(N=Nc2ccccc2Cl)ccc1O,?,25µM*,?,10µM*,?,6%
CCCOc1ccc(-c2csc3nc[nH]c(=O)c23)cc1,-5%,-9%,-2,-2%,39%,.
Cc1occc1C(=O)NCc1ccc(C(=O)O)o1,.,-3%,.,-1%,30%,-5%

# Screening data: PubChem, National Center for Advancing Translational Sciences (NCATS)
